Here are results for 1 sequence from article PMC7862700, “An all-to-all approach to the identification of sequence-specific readers for epigenetic DNA modifications on cytosine”.

Common to all, as to experiment: DAPPL (digital affinity profiling via proximity ligation, sequencing); 10 mM Tris-HCl pH 7.5, 50 mM NaCl, 1 mM DTT, 4% glycerol, room temperature, 30 min; GST-TFs on glutathione beads, 16-mer random dsDNA library, 0.1% formaldehyde crosslink after washing; high values mean tight binding
Test [1] has as its target T1, FLI1 (Homo sapiens, UniProt Q01543 1-452).
T1 sequence: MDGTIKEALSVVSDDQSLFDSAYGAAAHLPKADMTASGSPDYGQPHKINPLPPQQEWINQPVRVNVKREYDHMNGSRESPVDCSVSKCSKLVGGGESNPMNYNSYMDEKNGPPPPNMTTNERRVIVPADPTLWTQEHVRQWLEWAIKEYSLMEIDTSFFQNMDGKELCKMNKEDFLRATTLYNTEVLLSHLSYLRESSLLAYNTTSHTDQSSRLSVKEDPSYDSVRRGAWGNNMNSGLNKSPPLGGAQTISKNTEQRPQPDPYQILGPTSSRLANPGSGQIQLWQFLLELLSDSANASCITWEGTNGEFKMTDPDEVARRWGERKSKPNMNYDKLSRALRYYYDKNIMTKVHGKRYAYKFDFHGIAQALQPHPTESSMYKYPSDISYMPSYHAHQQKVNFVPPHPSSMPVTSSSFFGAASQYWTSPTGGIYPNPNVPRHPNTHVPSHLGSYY
As to conditions: protein: recombinant; tags: N-terminal GST; dsDNA, one strand shown. In outline: (§1)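 Binding signal is given per hexamer as its read frequency for a factor divided by its frequency in the tag-only sample. GST-fused human transcription factors were expressed in yeast, captured on glutathione beads, barcoded with DNA and pooled with that sample, then incubated with 200 nmole of a 16-mer random double-stranded DNA library in Tris/NaCl/DTT/glycerol buffer for 30 min at room temperature. The pools were then washed, crosslinked, proximity-ligated, amplified by PCR and sequenced on an Illumina NextSeq500.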

For test [2], the target named is T2, ELK1 (Homo sapiens, UniProt P19419 1-428).
T2 sequence: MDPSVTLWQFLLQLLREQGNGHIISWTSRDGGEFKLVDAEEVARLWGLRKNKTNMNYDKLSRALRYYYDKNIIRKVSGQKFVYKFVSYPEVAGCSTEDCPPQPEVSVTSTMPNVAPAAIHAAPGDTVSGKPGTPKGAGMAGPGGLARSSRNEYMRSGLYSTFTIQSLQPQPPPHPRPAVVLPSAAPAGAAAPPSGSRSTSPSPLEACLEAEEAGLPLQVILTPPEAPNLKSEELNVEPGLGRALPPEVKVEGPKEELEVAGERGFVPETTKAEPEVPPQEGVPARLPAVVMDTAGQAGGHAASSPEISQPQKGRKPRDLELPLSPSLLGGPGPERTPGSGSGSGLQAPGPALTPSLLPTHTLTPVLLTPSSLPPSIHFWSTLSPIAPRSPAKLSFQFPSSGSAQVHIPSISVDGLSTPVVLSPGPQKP
As to conditions: protein: recombinant; tags: N-terminal GST; dsDNA, one strand shown. Put shortly: as §1

Test [3] addresses T3, GABPA (Homo sapiens, UniProt Q06546 1-454).
T3 sequence: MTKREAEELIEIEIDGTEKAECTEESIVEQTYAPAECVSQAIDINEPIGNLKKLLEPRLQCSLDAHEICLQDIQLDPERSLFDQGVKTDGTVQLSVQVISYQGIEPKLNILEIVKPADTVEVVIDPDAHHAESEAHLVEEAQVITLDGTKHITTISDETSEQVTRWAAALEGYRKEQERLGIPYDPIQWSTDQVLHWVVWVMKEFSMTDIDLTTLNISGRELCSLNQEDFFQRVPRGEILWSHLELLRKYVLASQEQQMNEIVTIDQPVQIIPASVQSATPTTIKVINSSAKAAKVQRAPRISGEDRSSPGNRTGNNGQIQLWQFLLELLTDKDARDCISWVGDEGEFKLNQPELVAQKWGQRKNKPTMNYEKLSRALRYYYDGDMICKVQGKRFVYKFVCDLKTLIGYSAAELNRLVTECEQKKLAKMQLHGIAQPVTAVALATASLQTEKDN
Conditions: protein: recombinant; tags: N-terminal GST; dsDNA, one strand shown. In outline:
as §1

The target in test [4] is T4, ERG (Homo sapiens, UniProt P11308 1-479).
T4 sequence: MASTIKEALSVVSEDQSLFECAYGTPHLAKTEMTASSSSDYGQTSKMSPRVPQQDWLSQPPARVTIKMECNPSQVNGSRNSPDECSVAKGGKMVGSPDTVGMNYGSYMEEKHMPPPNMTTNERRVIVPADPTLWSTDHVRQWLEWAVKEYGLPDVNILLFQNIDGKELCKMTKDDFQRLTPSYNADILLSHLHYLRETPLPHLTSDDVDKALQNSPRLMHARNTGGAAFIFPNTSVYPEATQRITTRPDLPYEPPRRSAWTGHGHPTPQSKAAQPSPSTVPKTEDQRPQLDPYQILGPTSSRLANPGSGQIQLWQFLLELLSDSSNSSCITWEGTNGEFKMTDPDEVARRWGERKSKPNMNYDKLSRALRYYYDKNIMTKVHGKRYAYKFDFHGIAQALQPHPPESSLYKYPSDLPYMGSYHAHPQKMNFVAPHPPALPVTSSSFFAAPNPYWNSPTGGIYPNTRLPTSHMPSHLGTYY
As to conditions: protein: recombinant; tags: N-terminal GST; dsDNA, one strand shown. Put shortly: as §1

For test [5], the target named is ELF1 (Homo sapiens, UniProt P32519 1-619). Conditions: protein: recombinant; tags: N-terminal GST; dsDNA, one strand shown. In outline:
as §1

Test [6] has as its target T5, EHF (Homo sapiens, UniProt Q9NZC4 1-300).
T5 sequence: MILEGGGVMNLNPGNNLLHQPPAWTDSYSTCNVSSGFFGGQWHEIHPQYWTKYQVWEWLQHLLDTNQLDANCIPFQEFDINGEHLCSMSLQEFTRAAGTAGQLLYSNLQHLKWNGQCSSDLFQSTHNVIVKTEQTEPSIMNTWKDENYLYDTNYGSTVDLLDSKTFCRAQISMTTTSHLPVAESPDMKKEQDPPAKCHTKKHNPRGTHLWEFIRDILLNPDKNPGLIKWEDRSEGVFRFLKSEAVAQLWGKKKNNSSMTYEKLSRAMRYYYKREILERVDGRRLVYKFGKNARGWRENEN
Conditions: protein: recombinant; tags: N-terminal GST; dsDNA, one strand shown. Put shortly: as §1

Test [7] has as its target SPI1 (Homo sapiens, UniProt P17947 1-270). Conditions: protein: recombinant; tags: N-terminal GST; dsDNA, one strand shown. Put shortly:
as §1

Test [8] addresses SPIB (Homo sapiens, UniProt Q01892 1-262). As to conditions: protein: recombinant; tags: N-terminal GST; dsDNA, one strand shown. Put shortly: as §1
The target in test [9] is T6, ELK3 (Homo sapiens, UniProt P41970 1-407).
T6 sequence: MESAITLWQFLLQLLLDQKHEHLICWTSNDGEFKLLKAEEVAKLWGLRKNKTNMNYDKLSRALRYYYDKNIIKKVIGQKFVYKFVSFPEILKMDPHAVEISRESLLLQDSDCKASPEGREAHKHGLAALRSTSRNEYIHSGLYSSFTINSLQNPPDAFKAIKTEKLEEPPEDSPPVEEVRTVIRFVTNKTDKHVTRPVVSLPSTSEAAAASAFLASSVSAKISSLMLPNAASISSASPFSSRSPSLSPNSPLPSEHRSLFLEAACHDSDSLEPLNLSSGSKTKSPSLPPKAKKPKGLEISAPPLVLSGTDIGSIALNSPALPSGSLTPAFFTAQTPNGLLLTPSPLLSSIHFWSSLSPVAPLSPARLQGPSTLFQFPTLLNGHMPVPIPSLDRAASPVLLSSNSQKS
Conditions: protein: recombinant; tags: N-terminal GST; dsDNA, one strand shown. Put shortly: as §1

Test [10] deals with T7, FEV (Homo sapiens, UniProt Q99581 1-238).
T7 sequence: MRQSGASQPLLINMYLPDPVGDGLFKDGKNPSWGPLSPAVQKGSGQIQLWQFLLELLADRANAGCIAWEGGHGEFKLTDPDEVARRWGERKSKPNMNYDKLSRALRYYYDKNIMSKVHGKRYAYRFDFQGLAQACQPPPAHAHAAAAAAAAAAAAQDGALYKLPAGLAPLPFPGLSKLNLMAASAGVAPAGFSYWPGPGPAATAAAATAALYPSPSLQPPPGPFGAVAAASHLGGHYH
Conditions: protein: recombinant; tags: N-terminal GST; dsDNA, one strand shown. Put shortly: as §1

Test [11] concerns the target ETV5 (Homo sapiens, UniProt P41161 1-510). Conditions: protein: recombinant; tags: N-terminal GST; dsDNA, one strand shown. In outline: as §1
Test [12] concerns the target HSF1 (Homo sapiens, UniProt Q00613 1-529). As to conditions: protein: recombinant; tags: N-terminal GST; chain copies: 3; dsDNA, one strand shown. In outline: as §1
Test [13] addresses T8, SPIC (Homo sapiens, UniProt Q8N5J4 1-248).
T8 sequence: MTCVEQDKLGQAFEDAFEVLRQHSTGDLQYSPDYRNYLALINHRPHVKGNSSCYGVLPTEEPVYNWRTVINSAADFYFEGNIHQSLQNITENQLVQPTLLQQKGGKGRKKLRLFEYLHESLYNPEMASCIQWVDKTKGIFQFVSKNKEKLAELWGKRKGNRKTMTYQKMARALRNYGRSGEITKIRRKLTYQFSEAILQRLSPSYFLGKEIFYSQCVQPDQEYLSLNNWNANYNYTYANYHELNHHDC
As to conditions: protein: recombinant; tags: N-terminal GST; dsDNA, one strand shown. Put shortly:
as §1

In test [14] the target is ELF4 (Homo sapiens, UniProt Q99607 1-663). Conditions: protein: recombinant; tags: N-terminal GST; dsDNA, one strand shown. Put shortly:
as §1

For test [15], the target named is T9, ELK4 (Homo sapiens, UniProt P28324-2 1-405).
T9 sequence: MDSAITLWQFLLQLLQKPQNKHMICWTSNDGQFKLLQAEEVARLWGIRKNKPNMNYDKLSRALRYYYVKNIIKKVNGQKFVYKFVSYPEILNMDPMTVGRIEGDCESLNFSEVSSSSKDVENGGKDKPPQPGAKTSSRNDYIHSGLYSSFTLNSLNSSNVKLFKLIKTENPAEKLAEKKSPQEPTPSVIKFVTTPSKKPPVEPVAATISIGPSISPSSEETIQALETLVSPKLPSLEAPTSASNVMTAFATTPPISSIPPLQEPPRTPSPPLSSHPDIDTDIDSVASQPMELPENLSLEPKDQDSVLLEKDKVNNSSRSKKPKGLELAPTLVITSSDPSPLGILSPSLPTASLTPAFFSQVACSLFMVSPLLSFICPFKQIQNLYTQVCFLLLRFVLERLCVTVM
Conditions: protein: recombinant; tags: N-terminal GST; dsDNA, one strand shown. In outline: as §1

The target of test [16] is T10, ETV2 (Homo sapiens, UniProt O00321 1-342).
T10 sequence: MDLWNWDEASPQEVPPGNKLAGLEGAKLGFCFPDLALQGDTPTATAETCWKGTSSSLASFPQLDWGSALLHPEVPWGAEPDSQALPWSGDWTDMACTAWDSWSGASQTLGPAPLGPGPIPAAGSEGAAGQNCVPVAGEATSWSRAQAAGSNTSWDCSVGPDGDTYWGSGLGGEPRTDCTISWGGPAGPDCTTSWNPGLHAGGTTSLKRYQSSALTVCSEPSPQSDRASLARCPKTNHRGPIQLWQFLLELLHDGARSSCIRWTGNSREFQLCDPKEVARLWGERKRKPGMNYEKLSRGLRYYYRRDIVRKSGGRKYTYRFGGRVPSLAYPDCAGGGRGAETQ
As to conditions: protein: recombinant; tags: N-terminal GST; dsDNA, one strand shown. In outline:
as §1

Test [17] deals with T11, ELF3 (Homo sapiens, UniProt P78545 1-371).
T11 sequence: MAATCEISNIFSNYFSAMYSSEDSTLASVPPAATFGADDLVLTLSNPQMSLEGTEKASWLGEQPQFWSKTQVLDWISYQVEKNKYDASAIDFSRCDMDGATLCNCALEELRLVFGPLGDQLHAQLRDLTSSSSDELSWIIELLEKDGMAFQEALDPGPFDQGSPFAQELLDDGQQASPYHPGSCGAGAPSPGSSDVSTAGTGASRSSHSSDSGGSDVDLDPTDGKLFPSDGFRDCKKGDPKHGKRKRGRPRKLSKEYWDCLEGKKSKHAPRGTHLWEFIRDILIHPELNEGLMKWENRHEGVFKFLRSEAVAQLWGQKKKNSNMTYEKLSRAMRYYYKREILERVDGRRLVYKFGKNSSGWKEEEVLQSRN
Conditions: protein: recombinant; tags: N-terminal GST; dsDNA, one strand shown. Put shortly:
as §1

Test [18] concerns the target CRX (Homo sapiens, UniProt O43186 1-299). Conditions: protein: recombinant; tags: N-terminal GST; dsDNA, one strand shown. In outline: as §1
Test [19] has as its target ETV1 (Homo sapiens, UniProt P50549 1-477). As to conditions: protein: recombinant; tags: N-terminal GST; dsDNA, one strand shown. In outline: as §1

Sequence of CRX (O43186 whole entry): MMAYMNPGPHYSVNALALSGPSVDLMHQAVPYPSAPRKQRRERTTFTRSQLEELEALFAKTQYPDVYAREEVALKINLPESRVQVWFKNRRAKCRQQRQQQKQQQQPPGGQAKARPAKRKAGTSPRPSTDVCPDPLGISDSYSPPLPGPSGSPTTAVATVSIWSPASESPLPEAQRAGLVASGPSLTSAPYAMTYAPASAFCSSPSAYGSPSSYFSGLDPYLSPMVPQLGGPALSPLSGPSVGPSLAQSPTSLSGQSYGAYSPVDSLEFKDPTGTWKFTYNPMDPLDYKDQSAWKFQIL
Sequence of ETV1 (P50549 whole entry): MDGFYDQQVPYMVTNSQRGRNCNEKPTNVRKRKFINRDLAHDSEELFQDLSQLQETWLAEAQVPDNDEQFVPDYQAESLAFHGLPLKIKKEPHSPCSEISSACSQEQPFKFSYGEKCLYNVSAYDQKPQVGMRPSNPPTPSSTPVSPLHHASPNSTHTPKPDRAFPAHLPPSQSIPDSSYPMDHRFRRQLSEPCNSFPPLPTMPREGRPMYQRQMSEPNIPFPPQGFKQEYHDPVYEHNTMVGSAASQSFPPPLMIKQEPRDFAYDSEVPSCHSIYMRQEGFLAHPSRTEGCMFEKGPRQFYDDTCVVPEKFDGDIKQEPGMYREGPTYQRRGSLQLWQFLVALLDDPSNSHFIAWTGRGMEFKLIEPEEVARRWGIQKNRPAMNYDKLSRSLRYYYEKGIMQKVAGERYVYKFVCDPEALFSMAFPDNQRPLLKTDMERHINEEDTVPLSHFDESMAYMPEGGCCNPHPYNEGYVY
Sequence of HSF1 (Q00613 whole entry): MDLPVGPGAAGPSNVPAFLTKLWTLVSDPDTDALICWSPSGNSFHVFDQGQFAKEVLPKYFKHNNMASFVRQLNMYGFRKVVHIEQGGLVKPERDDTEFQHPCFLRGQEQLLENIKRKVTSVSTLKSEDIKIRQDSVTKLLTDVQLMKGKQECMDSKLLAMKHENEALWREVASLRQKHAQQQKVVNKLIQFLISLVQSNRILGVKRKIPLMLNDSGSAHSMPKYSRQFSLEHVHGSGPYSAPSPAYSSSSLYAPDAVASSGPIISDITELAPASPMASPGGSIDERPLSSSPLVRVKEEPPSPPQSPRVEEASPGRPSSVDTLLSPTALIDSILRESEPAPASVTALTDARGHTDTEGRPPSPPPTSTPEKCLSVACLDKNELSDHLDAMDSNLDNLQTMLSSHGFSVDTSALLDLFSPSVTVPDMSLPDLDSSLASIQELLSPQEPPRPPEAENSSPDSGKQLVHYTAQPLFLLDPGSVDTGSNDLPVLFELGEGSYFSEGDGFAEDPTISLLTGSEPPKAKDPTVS
Sequence of ETV5 (P41161 whole entry): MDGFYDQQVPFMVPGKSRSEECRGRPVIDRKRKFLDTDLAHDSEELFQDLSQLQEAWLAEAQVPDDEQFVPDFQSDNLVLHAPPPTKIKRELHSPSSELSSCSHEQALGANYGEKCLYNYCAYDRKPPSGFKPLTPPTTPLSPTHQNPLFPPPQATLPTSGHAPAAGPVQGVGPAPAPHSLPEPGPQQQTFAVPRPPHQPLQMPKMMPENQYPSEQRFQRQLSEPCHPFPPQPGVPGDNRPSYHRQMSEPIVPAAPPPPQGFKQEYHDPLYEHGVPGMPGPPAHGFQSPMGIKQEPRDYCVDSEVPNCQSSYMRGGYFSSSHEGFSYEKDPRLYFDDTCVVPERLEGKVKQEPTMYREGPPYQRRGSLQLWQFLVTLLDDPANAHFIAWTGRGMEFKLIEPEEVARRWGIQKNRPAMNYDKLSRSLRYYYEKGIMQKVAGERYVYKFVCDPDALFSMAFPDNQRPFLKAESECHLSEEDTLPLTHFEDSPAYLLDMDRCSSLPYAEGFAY
Sequence of ELF4 (Q99607 whole entry): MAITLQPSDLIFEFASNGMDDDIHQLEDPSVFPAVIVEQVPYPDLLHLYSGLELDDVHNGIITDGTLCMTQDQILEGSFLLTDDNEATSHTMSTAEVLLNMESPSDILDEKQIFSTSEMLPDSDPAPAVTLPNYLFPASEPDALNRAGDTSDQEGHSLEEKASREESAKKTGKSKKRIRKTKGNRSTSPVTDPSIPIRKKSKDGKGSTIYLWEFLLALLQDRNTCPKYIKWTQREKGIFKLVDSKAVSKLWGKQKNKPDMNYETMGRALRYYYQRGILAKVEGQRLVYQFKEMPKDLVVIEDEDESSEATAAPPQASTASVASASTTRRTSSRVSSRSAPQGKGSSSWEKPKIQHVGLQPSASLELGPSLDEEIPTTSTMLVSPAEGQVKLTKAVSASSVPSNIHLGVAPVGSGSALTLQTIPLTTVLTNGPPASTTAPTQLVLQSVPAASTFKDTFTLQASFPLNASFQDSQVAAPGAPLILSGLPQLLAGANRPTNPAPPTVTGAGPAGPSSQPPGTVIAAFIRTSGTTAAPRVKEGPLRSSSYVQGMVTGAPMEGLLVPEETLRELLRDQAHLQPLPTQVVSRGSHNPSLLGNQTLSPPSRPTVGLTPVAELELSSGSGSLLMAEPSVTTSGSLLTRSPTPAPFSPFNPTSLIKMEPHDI
Sequence of ELF1 (P32519 whole entry): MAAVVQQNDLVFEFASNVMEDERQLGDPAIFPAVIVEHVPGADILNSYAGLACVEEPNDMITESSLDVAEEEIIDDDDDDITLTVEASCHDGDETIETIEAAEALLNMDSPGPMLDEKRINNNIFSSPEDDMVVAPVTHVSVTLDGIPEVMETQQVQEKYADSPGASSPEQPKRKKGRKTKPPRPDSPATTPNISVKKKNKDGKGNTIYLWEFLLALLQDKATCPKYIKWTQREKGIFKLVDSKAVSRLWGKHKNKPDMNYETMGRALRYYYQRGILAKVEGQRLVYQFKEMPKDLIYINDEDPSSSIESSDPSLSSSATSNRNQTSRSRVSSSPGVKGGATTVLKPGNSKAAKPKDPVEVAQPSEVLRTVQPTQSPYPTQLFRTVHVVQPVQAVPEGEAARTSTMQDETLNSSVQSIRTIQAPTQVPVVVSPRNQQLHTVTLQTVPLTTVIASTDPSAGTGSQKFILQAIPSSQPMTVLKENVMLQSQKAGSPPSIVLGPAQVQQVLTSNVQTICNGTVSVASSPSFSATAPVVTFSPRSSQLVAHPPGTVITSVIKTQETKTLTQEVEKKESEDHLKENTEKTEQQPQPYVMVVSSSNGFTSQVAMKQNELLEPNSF
Sequence of SPIB (Q01892 whole entry): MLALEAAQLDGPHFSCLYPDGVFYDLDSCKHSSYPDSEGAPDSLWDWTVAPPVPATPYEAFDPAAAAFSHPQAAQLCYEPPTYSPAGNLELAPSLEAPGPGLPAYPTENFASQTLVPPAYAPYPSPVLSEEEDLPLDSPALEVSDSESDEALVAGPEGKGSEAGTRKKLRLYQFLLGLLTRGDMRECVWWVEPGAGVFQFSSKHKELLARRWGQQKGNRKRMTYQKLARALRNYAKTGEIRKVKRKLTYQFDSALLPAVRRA

ACACTA: the binding signal is 1.11 fold enrichment (6-mer frequency, TF over GST control) in test [1]; 1.17 fold enrichment (6-mer frequency, TF over GST control) in test [2]; 1.13 fold enrichment (6-mer frequency, TF over GST control) in [3]; 1.12 fold enrichment (6-mer frequency, TF over GST control) in [4]; 1.19 fold enrichment (6-mer frequency, TF over GST control) in test [5]; 1.15 fold enrichment (6-mer frequency, TF over GST control) in test [6]. The binding signal was 1.11 fold enrichment (6-mer frequency, TF over GST control) in [7]; 1.09 fold enrichment (6-mer frequency, TF over GST control) in [8]; 1.1 fold enrichment (6-mer frequency, TF over GST control) in test [9]; 1.14 fold enrichment (6-mer frequency, TF over GST control) in test [10]; 1.14 fold enrichment (6-mer frequency, TF over GST control) in test [11]; 1.12 fold enrichment (6-mer frequency, TF over GST control) in [12]. Also, the binding signal in test [13] was 1.14 fold enrichment (6-mer frequency, TF over GST control); in test [14], 1.13 fold enrichment (6-mer frequency, TF over GST control); in [15], 1.16 fold enrichment (6-mer frequency, TF over GST control); in [16], 1.1 fold enrichment (6-mer frequency, TF over GST control); in [17], 1.19 fold enrichment (6-mer frequency, TF over GST control); in test [18], 1.11 fold enrichment (6-mer frequency, TF over GST control). The binding signal in test [19] was 1.03 fold enrichment (6-mer frequency, TF over GST control).
